Bioassay records (PubChem)
Rows were chosen to be rich in hits. Some 7.2% of all compounds tested hit in one or more screens of this group.
Marburg entry inh = qHTS for inhibitors of binding or entry into cells for Marburg Virus; Marburg virus pseudotyped entry inhibition, cell reporter; Potency, µM (highest dose often 37.8 µM), inactives show at the highest dose activity change, negative = inhibition, usual class: inhibitors; hit rate 1.8% among 300,000; calls by dose curve; tested in HEK293 cells
Sm TGR block = qHTS Assay for the Inhibitors of Schistosoma Mansoni Peroxiredoxins; hit rate 3% among 360,000; Schistosoma mansoni thioredoxin glutathione reductase (TGR), Q962Y6; Potency, µM (highest dose often 114 µM), for the others: top-dose activity change, negative = inhibition, actives largely listed as inhibitors; purified TGR, DTNB reduction, TNB absorbance 405 nm; also: nearly all actives have a fitted effect of over 60% in size
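First, TGR (20 nM dispensed) and NADPH were mixed with compound. Second, a 15 min room-temperature incubation followed. Third, further NADPH and then DTNB were added to start the reaction. Finally, TNB absorbance was monitored kinetically.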
FMDV inh = High Throughput Screening for Foot and Mouth Disease Virus Antivirals; FMDV antiviral cell-based qHTS; hit rate 1.2% among 410,000; Potency, µM (doses to about 57.9 µM), for inactives: at the top dose activity change, negative = inhibition, most hits filed as inhibitors; calls by dose curve; tested in HEK293T cells; also: read-out not given here; nearly all actives have a fitted effect of over 45% in size
HCV inhibitor = qHTS Assay for Inhibitors of Hepatitis C Virus (HCV); Potency, µM (doses to about 41.8 µM), inactives show top-dose activity change, negative = inhibition, most hits filed as inhibitors; hit rate 3.4% among 340,000; AID 651820, 2012; Huh7.5.1 HCVcc-Cre infection, luciferase reporter, 44 h
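Infectious HCV cell culture screen: compound-treated cells (1,000/well, pre-plated 4 h) are infected with HCVcc-Cre at roughly 0.5 moi and grown 44 h. Infection is quantified by luciferase signal after 15 min substrate incubation at room temperature.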
LASV entry inh = qHTS for Inhibitors of binding or entry into cells for Lassa Virus; Lassa virus pseudotype entry inhibition, cell reporter; Potency, µM (titrated, usually from 37.9 µM), for inactives: at the top dose activity change, negative = inhibition, usual class: inhibitors; hit rate 1.2% among 300,000; AID 540256, 2011; calls by dose curve; tested in HEK293 cells; also: nearly all actives have a fitted effect of over 50% in size
RE007 growth inh = qHTS Assay for Inhibitors of the HIV-1 protein Vpr. S. pombe RE007 Vpr strain, BacTiter-Glo ATP luminescence, 24 h. Potency, µM (doses to about 92.2 µM), for inactives: top-dose activity change, negative = less growth, actives largely listed as inhibitors. hit rate 0.21% among 360,000. AID 651644, 2012; active = well fitted falling curve with a large enough effect; inconclusive = small, poorly fitted or top-dose-only effect; inactive = no such curve, though single readings can be large or run the other way; also: nearly all actives have a fitted effect of over 50% in size
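Fission yeast RE007 carrying one integrated HIV-1 vpr copy, seeded at OD 0.01 in PMG+AL medium with 23 nL pinned compound. Grown 24 h at 30 degrees; viability read by BacTiter-Glo luminescence after 5 min.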
Starred values were filed as active, the others as inactive; ? = inconclusive; . = no result given; [ ] = dose if it differs, or a comment. Unless noted, calls follow the shape of the dose curve; as a rule, active = well fitted curve in the direction sought with a large enough effect; inconclusive = small, poorly fitted or top-dose-only effect, or another doubt; inactive = no such curve, though single readings can be large; an effect the other way counts as inactive or inconclusive. % is scaled to controls: 0 for no effect and ±100 for the full control effect; potency is read from the fitted curve at half-maximal effect.

SMILES	Marburg entry inh	Sm TGR block	FMDV inh	HCV inhibitor	LASV entry inh	RE007 growth inh
COc1ccccc1S(=O)(=O)Cc1ccc(C(=O)N2CCN(c3ccc(C)cc3)C(C)C2)o1 (centres undefined)	6%	?	32µM*	?	.	0%
CC(=O)Nc1ccc(C2C(=O)c3ccccc3C2=O)cc1	1%	-1%	20µM*	?	-11%	8%
Cc1noc2ncnc(N3CCCC(C(=O)Nc4cc(F)ccc4F)C3)c12 (centres undefined)	.	4%	?	.	14%[46.1 µM]	.
O=C(c1ccc(S(=O)(=O)N2CCCCC2)cc1)N1CCN(CCN2C(=O)c3cccc4cccc(c34)C2=O)CC1	?	12%	16µM*	?	4%	-13%
CCOc1cc(C2C(C#N)=C(N)OC(C)=C2C(C)=O)cc(Br)c1O (centres undefined)	13%	50µM*	.	-21%	0%	-5%
CC(=O)c1ccc(Nc2cc(C)nc3c(C)cc(C)cc23)cc1	4.1µM*	-11%	-8%	?	?	-2%
Cc1cccc(N2CCN(C(=O)c3ccc(CS(=O)c4cccc(Cl)c4)o3)CC2)c1C (centres undefined)	.	-1%	?	.	?	.
COc1ccc(NC(=O)Cn2nnc(C(=O)NCc3ccccc3)c2N)c(OC)c1	8.2µM*	-1%	?	-20%	?	-5%
COc1ccccc1C1C=C(c2ccc(Cl)cc2)Nc2nc(-c3ccc(Cl)cc3)nn21 (centres undefined)	?	-18%	-14%	.	?	.
Cc1ccc2nc(-c3ccc(NC(=O)COC(=O)c4cncc(Br)c4)cc3)sc2c1	?	-8%	-48%	6%	?	-12%
CN1CCN(C2CN(Cc3cn(Cc4ccc(Cl)cc4)nn3)S(=O)(=O)C2)CC1 (centres undefined)	.	.	-24%	.	.	-16%
N#Cc1ccc(-c2csc(NC(=O)/C=C/c3cccs3)n2)cc1	?	-4%	?	6%	-13%	7%
COc1ccc(C2c3c(oc4ccccc4c3=O)C(=O)N2CCCN2CCOCC2)cc1 (centres undefined)	14%	.	23%	1%	-3%	13%[3.69 µM]
Cc1ccc(NC(=O)C2CCN(c3ncnc4sc(C)c(C)c34)CC2)cc1S(=O)(=O)N(C)C	?	0%	?	10µM*	-17%	8%
Oc1ccc(-c2cccnc2)cc1CNC1CN2CCC1CC2 (centres undefined)	.	.	-10%	.	.	.
Cc1cc(Cl)ccc1NC(=O)c1cc(S(=O)(=O)N2CCOCC2)cn1C	.	4%	-5%	.	0%[46.1 µM]	.
COc1cc(CNC(C)(C)CO)ccc1OCC(=O)Nc1ccc(Br)cc1	?	2%	-2%	13µM*	-1%	-10%
CCCn1c2c(c(O)c(C(=O)Nc3ccc(OC)cc3)c1=O)CCCC2	-5%	11%	0%	11µM*	-1%	-1%
COc1ccc(-c2nc(CN3CCC(C(=O)NCCCN4CCN(c5ccccc5F)CC4)CC3)c(C)o2)cc1OC	4.5µM*	-1%	-34%	.	?	.
COc1ccc(NC(=O)N2CC3(CCN(C(=O)c4cnccn4)CC3)C2)cc1	.	.	-1%	.	.	.
CCOC(=O)Cc1csc(NC(=O)Nc2ccc(OC(F)(F)F)cc2)n1	?	10%	?	10µM*	?	-17%
Cc1cc(N2C(=O)CC(N3CCC(n4c(=O)[nH]c5ccccc54)CC3)C2=O)no1 (centres undefined)	16%	22µM*	-10%	15%	0%	?
Cc1cccc(N2C(=O)/C(=C/c3ccc(N4CCN(C)CC4)o3)C(=O)NC2=S)c1C	-15%	-25%	-17%	10%	-12%	-9%
Cc1ccc(C[C@H]2CC(=O)N(c3ccc4c(c3)OCCO4)C2=O)cc1	11%[46.1 µM]	.	.	.	.	.
CCCCN(CC)C(=O)CSc1nc2ccccc2c(=O)n1CC1COc2ccccc2O1 (centres undefined)	?	-26%	-21%	10µM*	-26%	1%[3.69 µM]
SMILES	Marburg entry inh	Sm TGR block	FMDV inh	HCV inhibitor	LASV entry inh	RE007 growth inh
COc1ccc(CCn2c(=O)c3cccnc3n(CC(=O)Nc3ccc(C)c(F)c3)c2=O)cc1OC	0%[46.1 µM]	2%	-2%	.	.	.
Cc1ccccc1-n1sc2cc(F)ccc2c1=O	?	-27%	?	?	-17%	-92%
O=C(Cn1cc(S(=O)(=O)c2ccccc2)c(=O)c2cc3c(cc21)OCO3)Nc1ccc(Cl)cc1	-22%[46.1 µM]	-4%	6%	.	-21%[46.1 µM]	.
O=C(NC1CC1)c1cccc(NC(=O)c2cn3ccccc3n2)c1	?	6%	3%	-7%	5%	-2%
c1coc(-c2ccccc2CN2CCOc3ccc(CN4CCOCC4)cc3C2)c1	.	.	0%	.	.	.
CC(=O)c1ccc2c(c1)C1C=CCC1C(c1cc3c(cc1Br)OCO3)N2 (centres undefined)	.	-30%	?	?	.	4%
CCOc1cc(CNCc2ccccc2)ccc1OCC(=O)NC1CCCCC1	?	4%	-1%	2.5µM*	-19%	4%
Cc1ccc2nc(-c3ccc(NC(=O)COC(=O)c4ccc(Br)o4)cc3)sc2c1	?	0%	?	14%	5.6µM*	2%
CCCN(CCC)C(=O)c1cc(S(=O)(=O)N2CCCCC2)c[nH]1	.	-10%	-19%	4.5µM*	.	7%
Cc1cc(C)c2nc(-c3ccccn3)cc(C(=O)NCc3ccc(S(N)(=O)=O)cc3)c2c1	11µM*	4%	-19%	?	?	3%
CCOc1ccc(-n2c(N)c(C(=O)NCc3ccco3)c3nc4ccccc4nc32)cc1	?	50µM*	?	?	-4%	-4%
COc1ccc(COC(=O)NN=C2C[C@@H](O)[C@@H](O)[C@@H]3[C@H]4C(=O)N(c5cccc(Oc6ccccc6)c5)C(=O)[C@@H]4CC[C@H]23)cc1	9%[14.2 µM]	.	.	.	?	.
Cc1ncc2c(c1CNS(=O)(=O)N(C)C)CCN(C(=O)/C=C/c1ccccc1)C2	.	.	8%	.	.	.
Cc1ccc2cc(CNC(C)c3cccc4ccccc34)c(N3CCC(O)CC3)nc2c1 (centres undefined)	.	.	0%	.	.	.
c1cc(C(c2nnnn2C2CCCC2)N2CCOCC2)ccn1 (centres undefined)	6%	28µM*	.	10%	5%	-3%
CCCCCCCCCCOC(=O)Cn1c(COc2ccc(OC)cc2)[n+](C)c2ccccc21	3.2µM*	-12%	?	?	?	-18%
Cc1ccc(OCC(=O)N/N=C/C=C/c2ccco2)cc1C	-28%	50µM*	13%	11%	-5%	-10%
CCC1=C(c2ccc(C)cc2)S(=O)(=O)N=C1N1CCC(C(=O)NCc2ccc(N(C)C)cc2)CC1	.	-75%	-6%	.	7%[46.1 µM]	.
O=C(Nc1ccc2oc(-c3cccnc3)nc2c1)c1ccc(-c2ccc(Cl)cc2)o1	.	32µM*	12%	.	20%[46.1 µM]	.
CC(O)(c1cccc(F)c1)c1nc(-c2cccc(C(F)(F)F)c2)cs1 (centres undefined)	.	.	-10%	.	.	35µM*
